# Test results published in PubChem BioAssay AID624300 (Southern Research Specialized Biocontainment Screening …, 2012).
# The campaign covered roughly 2,400 compounds. About 360 (15%) were called active.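 Rule for the calls: active = viability falls under 70% at one or more tested concentrations, taken as toxicity; inactive = viability stays over 70% at every dose.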 The list is a sample of the results. Entries with a potency or affinity are not part of this list.
# Experiment: viability loss in HeLa cells – cytotoxicity control for MgcRacGAP inhibitor project, dose response (AID 624300)
# Conditions: CellTiter-Glo luminescence, 24 h; series mostly up to 100 µM
row,SMILES,outcome
1,CSc1nc(C)c2c(n1)N(c1ccc(O)cc1)CC2,inactive
2,CCN1CCN(c2ccc(N=Cc3ccccc3O)cc2)CC1,inactive
3,CC(=O)c1c(C)c(C)c2n1CCn1c(C)ccc1-2,inactive
4,CN1C(=O)/C(=C/c2ccc(C(=O)Nc3ccc(O)cc3C(=O)O)cc2)SC1=S,inactive
5,CCN=C1S/C(=C\c2ccc(O)c(OCC)c2)C(=O)N1CC,inactive
6,Cc1ccc(NCCCCO)cc1C,inactive
7,O=c1cc(-c2ccc(O)c(O)c2)oc2cc(O)c([C@@H]3O[C@H](CO)[C@@H](O)[C@H](O)[C@H]3O)c(O)c12,inactive
8,C/C(=N\NC(=O)c1cccc(N/N=C(\C)c2cc(O)ccc2O)c1)c1cc(O)ccc1O,inactive
9,Cn1c(=O)[nH]c(NCCc2ccc(O)cc2)c([N+](=O)[O-])c1=O,inactive
10,CC(=O)C1=C(O)C(=O)N(c2ccc(O)cc2)C1c1ccccc1[N+](=O)[O-] (stereo not drawn),inactive
11,COc1cc(/C=N/NC(=O)c2cc[n+]([O-])cc2)ccc1O,inactive
12,O=C1C=CC(=O)N1c1ccccc1N1C(=O)C=CC1=O,inactive
13,CCS(=O)(=O)c1ccc2oc(=O)c(/C=C(\O)c3ccc(Cl)cc3)nc2c1,inactive
14,CN(C)CCCC1Sc2ccccc2Sc2ccccc21 (stereo not drawn),inactive
15,Nc1cc([N+](=O)[O-])ccc1Nc1ccc(O)cc1,inactive
16,Cc1ccc(-n2c(=S)[nH]c3sc4c(c3c2=O)CCC4)cc1,inactive
17,COc1cc(/C(C)=N\NC(=O)CSc2nc3ccccc3n2C)ccc1O,inactive
18,CCN1CCN(CC(=O)Nc2nc3ccc(OC)cc3s2)CC1,inactive
19,CCC(=O)N1CCc2cc(S(=O)(=O)CCC(=O)NCc3ccc(C)cc3)ccc21,inactive
20,CCOc1ccc(CN2CCN(Cc3c[nH]c4ccccc34)CC2)cc1,inactive
21,O=C(CCc1c[nH]c2ccccc12)NCCc1ccc(O)cc1,inactive
22,Nc1nc2cc(S(=O)(=O)NC3=NCCCCC3)ccc2s1,inactive
23,Nc1nc(N)c2[nH]c(=S)[nH]c2n1,inactive
24,CN(CC(=O)NCc1ccncc1)S(=O)(=O)c1ccc(Cl)cc1,inactive
25,COC(=O)c1[nH]c2ccc(C)cc2c1NC(=O)Oc1ccccc1,inactive

row,SMILES,outcome
1,Nc1ccc(OCCc2ccccc2)cc1,inactive
2,CC(C)[C@H](N[C@@H](C)c1ccccc1)c1c(O)ccc2ccccc12,inactive
3,O=[N+]([O-])c1ccccc1OCCNCc1ccccc1,inactive
4,COc1cccc(OC)c1OCCNC(C)(C)C,inactive
5,CCn1c(-c2ccccc2)csc1=Nc1ccc(O)cc1,inactive
6,O=c1[nH][nH]cc1C=Nc1cc(Cl)ccc1O,inactive
7,CN(C)/C=C1\NC(=S)N(c2ccccc2)C1=O,inactive
8,CCc1ccc(NC(=O)CNCc2ccc(OC)c(OC)c2)cc1,inactive
9,CCOc1ccccc1/C=c1\sc2ncnn2c1=O,inactive
10,Cn1c(=O)[nH]c(N)c(Br)c1=O,inactive
11,O=C(COc1ccccc1)NCC(=O)N/N=C/c1ccc(O)cc1O,inactive
12,O=Nc1ccc(NOC(=O)c2ccccc2)cc1,inactive
13,Nc1ccc2c(c1)Nc1ccccc1CC2,inactive
14,CCN1CCN(CCOc2ccccc2OCc2ccccc2)CC1,inactive
15,COc1cc(/C=N/NC(=O)C(C)n2nnc3ccccc32)ccc1O (stereo not drawn),inactive
16,Oc1ccc(/C=N/Nc2ncc(Cl)cc2Cl)cc1,inactive
17,COc1cc(/C=N/Nc2nc(C)cc(C)n2)ccc1O,inactive
18,Oc1ccc(/C=N/Nc2ncnc3nc[nH]c23)cc1,inactive
19,COc1cc(/C=N/Nc2ccc(C(=O)O)cc2)ccc1O,inactive
20,COc1cc(/C=N/Nc2nc(N3CCCC3)nc(N3CCCC3)n2)ccc1O,inactive
21,O=C(O)C1CCCCC1C(=O)Nc1ccc(S(=O)(=O)N2CCOCC2)cc1 (stereo not drawn),inactive
22,Cc1ccn2c(=S)[nH]nc2c1,inactive
23,Oc1cc(Br)ccc1C=Nc1ccc(N2CCCCC2)cc1,inactive
24,COc1ccccc1CNCC(=O)Nc1ccc(N(C)C)cc1,inactive
25,O=C(N/N=C/c1ccc(O)cc1)Nc1cccc2nsnc12,inactive

row,SMILES,outcome
1,Cc1csc(=O)n1CC(=O)OC(C)C(=O)Nc1ccc(N(C)C)cc1 (stereo not drawn),inactive
2,CCN(Cc1ccccc1)c1ccc(/C=N/N2CCOCC2)cc1,inactive
3,C=CCn1c(SCC(=O)Nc2ccc(O)cc2)nc2sc(CC)cc2c1=O,inactive
4,Brc1ccccc1OCCCCCN1CCOCC1,inactive
5,C=CCNC(=O)CN1CCN(C(c2ccccc2)c2ccccc2)CC1,inactive
6,COc1ccc(NC2CCCN(C(=O)c3ccc(C(C)=O)s3)C2)cc1 (stereo not drawn),inactive
7,CN=c1scc(C)n1/N=C/c1ccc(O)cc1,inactive
8,Cc1cc(Br)cc(C=Nc2ccc(N3CCOCC3)cc2)c1O,inactive
9,O=C(c1cccc(Cl)c1)N1CCN(C2CCCCC2)CC1,inactive
10,Cc1c(Cl)cccc1NC(=S)Nc1ccc2[nH]c(=O)[nH]c2c1,inactive
11,Cc1ccc(OCCN2CCN(C)CC2)c([N+](=O)[O-])c1,inactive
12,O=C(CSc1nnnn1C1CC1)N1CCN(c2ccc(O)cc2)CC1,inactive
13,CCC(C)N1CCN(C(=O)c2cccs2)CC1 (stereo not drawn),inactive
14,O=c1oc2ccccc2cc1-c1csc(Nc2ccc(O)cc2)n1,inactive
15,Oc1ccc(Nc2ncnc3c2oc2ccccc23)cc1,inactive
16,OC1CNc2c(ccc3ccccc23)C1 (stereo not drawn),inactive
17,OCCN1CCN(Cc2ccc3ccccc3c2)CC1,inactive
18,CC(CCN1CCN(CCO)CC1)c1ccccc1 (stereo not drawn),inactive
19,O=[N+]([O-])c1ccc(N2CCN(CCOCCO)CC2)c([N+](=O)[O-])c1,inactive
20,COc1ccc(OCCOCCN2CCN(C)CC2)cc1,inactive
21,COc1ccc(O)c(/C=N/NC(=O)c2c(C)nnn2-c2nonc2N)c1,inactive
22,c1ccc(CC2CCN(Cc3ccccn3)CC2)cc1,inactive
23,CCC1(c2ccccc2)NC(=O)N(CC(=O)Nc2ccc(N3CCCC3)cc2C)C1=O (stereo not drawn),inactive
24,CCOC(=O)c1c(C)[nH]c(C(=O)CN2CCN(CC)CC2)c1C,inactive
25,CCOC(=O)C1=C(C)Nc2ccc(C)cc2S1,inactive

row,SMILES,outcome
1,COC(=O)c1cc(NCc2cccs2)ccc1N1CCOCC1,inactive
2,COc1cc(CNc2ccc3[nH]c(=O)[nH]c3c2)ccc1OCc1ccccc1,inactive
3,COc1cc(CNc2ccc(N3CCN(C(C)=O)CC3)cc2)ccc1OCc1ccccc1,inactive
4,O=C(N/N=C/c1ccc(O)c2ccccc12)c1cccnc1,inactive
5,Cc1nc(N)sc1-c1ccccc1,inactive
6,COc1cc(Br)c(CNc2cc(C)ccc2C)cc1OC,inactive
7,COc1ccccc1/C=C1/C(=O)N(c2ccccc2)N=C1C,inactive
8,CC1=NN(c2ccc(C(=O)O)cc2)C(=O)/C1=C\c1ccc(OC(=O)c2cccs2)cc1,inactive
9,Cc1c(N2C(=O)/C(=C\c3ccc(N(C)C)cc3)N(C)C2=S)c(=O)n(-c2ccccc2)n1C,inactive
10,CC1=NN(c2cccc(C(=O)O)c2)C(=O)/C1=C\C=C\c1ccco1,inactive
11,Cc1ccc(N2C(S)=C(C#N)C(=O)NC2c2ccco2)cc1 (stereo not drawn),inactive
12,CCOc1cc(/C=N/NC(=O)C(=O)N2CCCC2)ccc1O,inactive
13,Oc1ccc2ccccc2c1Br,inactive
14,CC[n+]1c(/C=C/N(C)c2ccccc2)oc2ccc(Cl)cc21,inactive
15,CC(=O)N1CCN(c2ccc(NCc3ccco3)cc2)CC1,inactive
16,O=C(O)c1ccc(COc2ccccc2C=C2C(=O)c3ccccc3C2=O)cc1,inactive
17,CCN(CC)c1ccc(/C=C2\C(=O)c3ccc(C(=O)O)cc3C2=O)cc1,inactive
18,Cc1cc(-c2n[nH]c(=S)n2/N=C/c2ccccc2[N+](=O)[O-])n[nH]1,inactive
19,Cc1cccn2c(=S)[nH]nc12,inactive
20,OCC1CCCN(C(=S)Nc2ccc(Nc3ccccc3)cc2)C1 (stereo not drawn),inactive
21,Nc1ccc(Nc2ccncc2)cc1,inactive
22,Cc1ccc(/C=C/C(=O)Nc2ccc([N+](=O)[O-])c(NC(=O)/C=C/c3ccc(C)o3)c2)o1,inactive
23,Cc1c(O)ccc(NC(=O)/C=C/c2ccccc2)c1C,inactive
24,C/C(=N/NC(=O)CSc1nc2ccccc2n1C)c1ccc(O)cc1,inactive
25,CCOC(=O)C(Cc1ccccc1)C(=O)Nc1ccc(N(CC)CC)cc1 (stereo not drawn),inactive

row,SMILES,outcome
1,CCOC(=O)/C(C#N)=C\c1ccc(O)c(OC)c1,inactive
2,CCOc1c(C=C(C#N)C#N)c2ccccc2n1CC,inactive
3,COc1ccc(NC2CCCN(C(=O)CCCn3cncn3)C2)cc1OC (stereo not drawn),inactive
4,Nc1ccc(Nc2nc(-c3ccncc3)cs2)cc1,inactive
5,O=C(CNC(=O)C1COc2ccccc2O1)N/N=C/c1ccc(O)cc1O (stereo not drawn),inactive
6,CCCCN(C)CCNC(=O)CSCc1ccc(C)cc1,inactive
7,O=C(Nc1n[nH]c(=S)s1)c1ccco1,inactive
8,CN(Cc1ccccc1)Cc1c(O)ccc2ccccc12,inactive
9,COc1ccc(CN2CCC(C(N)=O)CC2)cc1OCc1ccccc1,inactive
10,COC(=O)c1cc(NCc2ccccc2F)ccc1N1CCOCC1,inactive
11,COc1cc2cc(NC(C)=O)cc(NCc3ccccc3)c2cc1OC,inactive
12,COc1ccc(CN2CCN(Cc3ccc4ccccc4c3)CC2)cc1OC,inactive
13,Cc1nc2ccc(-c3nc4ccc(N)cc4[nH]3)cc2[nH]1,inactive
14,Cc1nc(Cc2nnc(SCC(=O)N3CCN(c4ccc(O)cc4)CC3)o2)cs1,inactive
15,Nc1nc(=S)ss1,inactive
16,O=c1[nH]c2ccccc2nc1/C=C/c1ccc(O)cc1,inactive
17,C=CCn1c(N/N=C/c2ccc(O)cc2)nc2ccccc2c1=O,inactive
18,COc1cc(/C=C/c2ccc3cccc(O)c3n2)ccc1O,inactive
19,COc1cc(/C=C/C(C)=NNc2ccccc2)ccc1O,inactive
20,CCCc1nc2ccccc2c(=O)n1/N=C/c1ccc(O)c(O)c1,inactive
21,COc1cc(/C=N/n2c(C)nc3ccccc3c2=O)ccc1O,inactive
22,COc1cc(/C=N/NC(=O)c2cc(-c3ccccc3OC(C)C)nc3ccccc23)ccc1O,inactive
23,COc1cc(/C=C/c2nc3ccccc3c(=O)[nH]2)ccc1O,inactive
